According to PubChem BioAssay (NCI):
This is part of a sample that, as a whole, favours compounds with a hit. Of some 83,000 tested, about 20% had one in any assay.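 Negative percent growth values reflect cell death: -40 means 40% of the cells present at the start died, and -100 means all died.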 A number with no mark means an inactive call. Active and inactive are the calls of the source. How the source made its calls: active means growth percent below 10; inactive means the rest.

tested on: HL-60(TB) leukemia; test: NCI-60 one-dose screen, 48 h (100 = growth as untreated, 0 = no growth, -100 = all killed); conditions: 10 µM unless noted

Row | SMILES | growth
1 | COc1cc(C2C=C(C)N=C3SC=NN32)cc(OC)c1OC (stereo not given) | 94.7%
2 | COc1ccc(-c2nc(/C=C3/C(=O)Nc4ccc(F)cc43)c3ccccn23)cc1 | 61.6%
3 | COc1cccc(-c2nc3occn3c2-c2ccnc(NCCCNS(=O)(=O)c3ccc(C(F)(F)F)cc3)n2)c1 | 116%
4 | COc1ccc(NC(=O)CSc2nc3ccccc3c(=O)n2-c2ccccc2C(F)(F)F)c(OC)c1OC | 103%
5 | Cc1cccc(Cl)c1NC(=O)c1ccc2nc(NC(=O)NC3CCN(C)CC3)sc2c1 | 123%
6 | CC(C)OC(=O)Nc1cc(F)c(F)cc1F | 98.6%
7 | CCC(=O)Nc1nnc(Cc2ccc(OC)c(OC)c2)s1 | 53.2%
8 | CCCS(=O)(=O)Nc1cccc(Nc2ncnc3cc(NC(=O)CCl)ccc23)c1Cl | -35.5% (active)
9 | CCC(=O)N1C/C(=C/c2ccc(Br)cc2)C(=O)/C(=C/c2ccc(Br)cc2)C1 | -26.2% (active)
10 | BrCc1cccc(C[P+](c2ccccc2)(c2ccccc2)c2ccccc2)c1 | 12.2%
11 | Cc1ccc(-c2nc3c(N=Nc4ccc(S(N)(=O)=O)cc4)c(N)nn3c(N)c2C#N)cc1 | 2.71% (active)
12 | CC(C)(C)c1cc(C(C)(C)c2ccccc2)cc(Cc2cc(C(C)(C)c3ccccc3)cc(C(C)(C)C)c2O)c1O | 112%
13 | O=[N+]([O-])c1cccc(/C=N\Nc2ccccc2)c1 | 20.1%
14 | CCC(=O)C1C(=O)c2ccccc2C1=O | 75.3%
15 | O=S(=O)(Nc1ccc(I)cc1F)c1ccc(-c2cnc(C3CC3)o2)cc1 | 17.1%
16 | C=C(C)COC(=O)c1ccccc1C(=O)OCC1(C)CO1 (stereo not given) | 133%
17 | N#Cc1c(N2CCOCC2)nc(=S)[nH]c1-c1ccccc1 | 70.2%
18 | O=C(c1cnn2c1NC(c1ccc(F)cc1)C2)N1CCCCC1 (stereo not given) | 99.7%
19 | O=C1/C(=C/c2ccccc2F)CN(C(=O)C(Cl)Cl)C/C1=C\c1ccccc1F | -30.7% (active)
20 | Clc1ccc(C(/C=C/c2sc(Cl)nc2Cl)=N/Nc2cc(Cl)cc(Cl)c2)cc1 | 99.4%

Row | SMILES | growth
21 | Cc1ccc(C(=O)c2ccccc2)c(C)c1 | 115%
22 | Cc1oc2c(Cc3ccc(NC(=O)c4ccc(Cl)cc4)cc3)ncnc2c1C(=O)NO | 87.9%
23 | c1ccc(Cn2cc3c(c2)-c2nc(Nc4ccccc4)ncc2CC3)cc1 | 79.4% [100 µM]
24 | COc1ccc(Cc2cc(-c3ccccc3C)n[nH]c2=O)cc1 | 92.4%
25 | CC1(C)COC(=S)N1 | 80.3%
26 | CC(C)(C)c1cc(C(=O)Nc2cc3ccccc3cc2C(=O)NCCN)cc(C(C)(C)C)c1 | -68.9% (active)
27 | O=C(CCCCCn1c2ccccc2c2c3c(c4c5ccccc5[nH]c4c21)C(=O)N(O)C3=O)N1CCOCC1 | 44.6%
28 | Cc1cc(C)c(S(=O)O)c(C)c1 | 102%
29 | COc1cccc(/C=C/C(=O)c2cc3c(N)c(C(=O)Nc4cccc5ccccc45)sc3nc2C)c1 | 3.98% (active)
30 | O=c1sn(-c2cccc3ccccc23)c(=O)n1Cc1ccccc1 | 51.2%
31 | CC(=O)N1N=C(c2ccc3c(c2)OCO3)CC1c1c(C)nn(-c2ccccc2)c1N(C)Cc1ccccc1 (stereo not given) | 85.6%
32 | NC(CCl)=NCCC[C@H](N)C(=O)O | 104%
33 | Cc1cc(N/N=C/c2nc(-c3ccccc3)oc2C)c2cc(Cl)ccc2n1 | -37.4% (active)
34 | COc1cccc(C(=O)NNc2nc(Cl)nc(N3CCN(C(c4ccccc4)c4ccccc4)CC3)n2)c1 | 0.787% (active)
35 | C#Cc1nc(Nc2cc(C)[nH]n2)c2ccccc2n1 | -38.8% (active)
36 | CC(C)CSc1nc(NN)c(C#N)c(-c2ccc(F)cc2)n1 | 94.4%
37 | COC(=O)/C=C1\S/C(=N\NC(=O)c2cc3ccc2/C=C\c2ccc(cc2)/C=C\3)N(Cc2ccccc2)C1=O | -5.46% (active)
38 | CN1CCN(Cc2ccc(NC(=O)c3cncc(C#Cc4c(N)ncc5ccc(C#N)cc45)c3)cc2C(F)(F)F)CC1 | 9.71% (active)
39 | Cc1ccc(C2(C)NC(=O)N(CC(=O)Nc3cccc(C)c3)C2=O)cc1 (stereo not given) | 103%
40 | Clc1ccc(Nc2ccnc(NCCCNc3ccnc4cc(Cl)ccc34)n2)cc1 | -72.3% (active)
